These results are taken from the OligoGym collection.
Further: reference of the scale not given here.

For one assay, the target named is SLC20A1. The assay is described as follows: pooled miR-30 sensor sort-seq; sequence = guide strand. The settings on record: shRNA.
For the sequence TAGCACAAGTAACACTTCCCTC, the sensor-assay potency score (higher = more potent) was -0.562. Same read-out and setting: then TTCACGGTGCTATCTATGCTGG, with -1.16; and TTGACTGAACTGGACAAGGTTC, with -0.668; and TAGGCAACTGCACTGCACCATT, with -0.846.

Take TAGAGTAGAAGCCATATTGGTG: the sensor-assay potency score (higher = more potent) is -0.743.

TTTTCTGTCACCTAGACCCATC: the sensor-assay potency score (higher = more potent) is -0.857. Sequence TTCAATATCACCAACAGACAAC came in with a sensor-assay potency score (higher = more potent) of -1. As for TAACAGTCAATAAACTGCTTGC, the sensor-assay potency score (higher = more potent) stood at 0.0584.

The target in another assay is SLC22A17. The description is as above. The settings on record: shRNA.
For AAGGTCAGCAGCACAATCCCGC, the sensor-assay potency score (higher = more potent) is -0.694. The sequence TTCACTATCAGCCACCGTGCGG registered a sensor-assay potency score (higher = more potent) of -0.928.

In the case of TGAAACAGAATGATAGAGCAAG, the sensor-assay potency score (higher = more potent) is -0.0667. With TCTGTCTGCGGGGTAACCCAGG, the sensor-assay potency score (higher = more potent) is -1.27. Sequence TCCGGCAGCAGCATAATGCTGA gave a sensor-assay potency score (higher = more potent) of -0.933. As to TCACTATCAGCCACCGTGCGGA, the sensor-assay potency score (higher = more potent) was -0.275. As to TGCTCCAGGATCACCTGCCAGC, the sensor-assay potency score (higher = more potent) was -1.29.

Take TAACCCAGGAACAGGTAGCCGG: the sensor-assay potency score (higher = more potent) is -1.09. Take TATTGAAACAGAATGATAGAGC: the sensor-assay potency score (higher = more potent) is -0.514. The same measure, in the same setting: the value for TAGACACCCAGGTCAACACCGG was -0.269; that for ATTATAGTCCCAATCCTTGAGG was -1.04.

In the next assay the target is SLC22A1. The description is as above. The settings on record: shRNA.
TATCTTTATTGCTTCAGTGTTT: the sensor-assay potency score (higher = more potent) is -0.476. Still for that read-out and setting: then TTTCGGTGACATCCTCTTCGAG, with -1.03. Still for that read-out and setting: the value for ATGATTATGATGTTTAACCAGT was -1.09; that for TTTATTGCTTCAGTGTTTCTTT was 0.132; that for TTTGTGATAACAGCCACCGAGG was -0.671. Turning to TGGTACATGATCGCCACCGTTC, the sensor-assay potency score (higher = more potent) was -1.08. Consider TGATAGAGCACAGAGTCCGTGA, for which the sensor-assay potency score (higher = more potent) was -0.157. In the case of TTCGGTGACATCCTCTTCGAGG, the sensor-assay potency score (higher = more potent) is 0.00261.

Sequence TATAGTTCAGCTCCTCCGCAGG displayed a sensor-assay potency score (higher = more potent) of -0.994.

In the case of TACATGATCGCCACCGTTCTTC, the sensor-assay potency score (higher = more potent) is -0.241.

Consider TTTTGTGATAACAGCCACCGAG, for which the sensor-assay potency score (higher = more potent) is -0.543. For the sequence TTCTGCAGAGGATAACTCCATC, the sensor-assay potency score (higher = more potent) was -0.998.

The target in a further assay is SLC22A7. Described as above. Particulars: shRNA.
TTCTGAGTGGTCGTACTCCCAG gave a sensor-assay potency score (higher = more potent) of -1.56. As to TTATTTACAGAATCCTCCCCAA, the sensor-assay potency score (higher = more potent) was -0.0957.

ATGGCAAACATTACATAGCTGA came in with a sensor-assay potency score (higher = more potent) of -0.95. The sequence TACAACTCTGAAGTGAACAGGT came in with a sensor-assay potency score (higher = more potent) of 0.517. Same read-out and setting: the value for TTTATTTACAGAATCCTCCCCA was 0.685; that for TGAAGCTGTCCTCACACACTGG was -0.999; that for TTACATAGCTGACGGAGGCTGC was -0.245. On to TCTGAGTGGTCGTACTCCCAGC, for which the sensor-assay potency score (higher = more potent) was -1.03. TCGGAGGACACTAGCAGTCTAG came in with a sensor-assay potency score (higher = more potent) of -0.985.
